# Assay results reported in ChEMBL document CHEMBL3988442, “University of Dundee, Small-Polar-MMV Screening Library” (2021).
# Screen size: about 48,000 compounds; about 13,000 (27%) showed an effect of 50% or more. The list shows a part of the results.
# Test system: Wolbachia pipientis
# Assay: Anti-Wolbachia Cell-Based Screen
# Type: functional
# Set-up: scale not given: in the data most compounds retested in dose-response had high values
# Conditions: 5 µM
row,SMILES,Percent Effect
1,CNC(=O)c1ccc(CN2CCC(N(C)Cc3noc(C)n3)C2)cc1 (centres undefined),12.29%
2,CC(Cn1cccn1)NC(=O)Nc1ccc(N2CCCC2)nc1 (centres undefined),-16.81%
3,CCc1ncc2c(n1)CN(Cc1cccc3c1OCCO3)CC2,-19.5%
4,CCc1nncn1CCNC(=O)N1CCN(Cc2ccccc2)CC1,122%
5,CCc1ccc2nc(C)cc(C(=O)NCc3csc(N(C)C)n3)c2c1,-26.8%
6,CC(C)c1nnc2n1CCN(c1nc3ccccc3o1)C2,11.04%
7,O=C(O)C(F)(F)F.c1nc2c(c(C3CC3)n1)CCN(Cc1ccc3c(c1)OCO3)CC2,-14.88%
8,O=C(c1cc[nH]n1)N1CCOCC2(C1)CN(c1ccccc1)C(=O)CO2 (centres undefined),99%
9,O=C(c1ccco1)N1C(CN2CCOCC2)[C@]2(O)CC[C@H]1CC2 (some centres undefined),107%
10,CCn1cc(S(=O)(=O)Nc2nc3c(s2)CC(C)CC3)cn1 (centres undefined),98.13%
11,Cc1ccc(NC(=O)CN[C@H](C(N)=O)C(C)C)cc1F,-36.68%
12,CSC1(CNC(=O)N(C)Cc2sccc2C)CCOCC1,7.6%
13,Cn1cc(CN2CC[C@H]3O[C@H](C(=O)Nc4cnccn4)CC[C@H]32)cn1.O=C(O)C(F)(F)F,123.6%
14,Cc1noc(C)c1CCC(=O)Nc1ccn(C)n1,102.9%
15,O=C1NCCN1C1CCN(Cc2nc(-c3ccsc3)no2)CC1,100.1%
16,CC1CCN(C(CNC(=O)CCn2cccn2)c2cccs2)CC1 (centres undefined),3.155%
17,O=C(NCC1CC1)C1CN(C(=O)c2cccc(Cl)c2)CC12CCOCC2 (centres undefined),-0.2514%
18,CN(C)C(C(=O)N1CCC(C#N)CC1)c1ccccc1F (centres undefined),-0.3171%
19,O=C(O)C(F)(F)F.O=C(O)C(F)(F)F.c1ccc(OCc2nnc3n2CCN(CC2CCOCC2)C3)nc1,15.11%
20,Cc1ccc(C(=O)N2CC[C@H]3O[C@@H](c4noc(C)n4)C[C@H]3C2)o1,6.095%
21,CCOc1ncccc1CNC(=O)N1CCC(n2cncn2)CC1,108.5%
22,CO[C@H]1CCN(Cc2cnn(C)c2)[C@@H]2CN(Cc3cccnc3)C[C@H]12.O=C(O)C(F)(F)F.O=C(O)C(F)(F)F.O=C(O)C(F)(F)F,4.089%
23,COc1ccc(F)cc1C(C)NC(=O)c1nnc(C)s1 (centres undefined),1.178%
24,CC(O)CN1CCN(Cc2cccc(C#N)c2)CC1 (centres undefined),-5.978%
25,CC(C)c1nc2c(n1C)CCN(Cc1nc(-c3ccsc3)no1)C2,5.269%
26,c1ccc(C(CNc2ncccn2)N2CCOCC2)nc1 (centres undefined),-6.458%

row,SMILES,Percent Effect
1,Cc1nc(CNC2CCCN(c3cccnn3)C2)no1 (centres undefined),0.4362%
2,c1ccc2sc(N3CCCN(c4ncnc5c4CCNC5)CC3)nc2c1,-7.795%
3,CCOc1ncc(NC(=O)c2ccccn2)c(OCC)n1,0.09854%
4,CCn1nc(C)c(CNC(=O)NCC(C)(O)c2ccccc2)c1C (centres undefined),3.084%
5,Oc1cccc(CN2CCN(c3nccc(CCC(F)(F)F)n3)CC2)c1,0.5395%
6,C[C@H](c1ccc(F)cc1)n1c(C2CCN(C)CC2)n[nH]c1=O,-149.6%
7,Cc1cc(C)n(CCC(=O)N2CCC(c3nc(C(C)C)no3)CC2)n1,8.819%
8,Cc1[nH]c2ccc(CNC3CCN(Cc4ccccn4)CC3)cc2c1C,-2.213%
9,c1cc(CN2CCc3cncnc3C2)c2c(c1)OCCO2,51.63%
10,Cc1c(F)cccc1S(=O)(=O)N(C)CC(C)O (centres undefined),10.31%
11,CS(=O)(=O)CCN1CCSCC1c1ccc(Cl)cc1 (centres undefined),-3.973%
12,Cc1nnc(N2CCC(CCN(C)C)CC2)c(C#N)c1C,18.81%
13,CC(C)NC(=O)CCNC(=O)Nc1cccc(-c2nccn2C)c1,-18.82%
14,O=C(c1ccc(O)c(Cl)c1)N1C[C@@H](CN2CCCCCC2)[C@@H](CO)C1,-0.5835%
15,CN1CCN(Cc2cnc(S(=O)(=O)CC3CC3)n2CC2CCCO2)CC1 (centres undefined),-10.61%
16,COc1ccc(NC(=O)N2CCCCCC2c2ccncc2)cn1 (centres undefined),-7.407%
17,Cc1nnc(CN(Cc2ccccc2C(F)(F)F)C2CC2)o1,-10.33%
18,CC(CCN1CCn2nc(CNC(=O)N(C)C)cc2C1)c1ccccc1 (centres undefined),-9.419%
19,O=C(Cc1ccccc1Cl)N1CCCC(n2cncn2)C1 (centres undefined),-8.361%
20,CN(CCc1ccccc1)c1cnn(C)c(=O)c1Br,67.25%
21,Cc1cccc(CNC(Cc2ccsc2)c2nc(C)c(C)s2)n1.Cl (centres undefined),125.8%
22,CC(C)c1nccn1C(C)C(=O)N1CCN(S(C)(=O)=O)CC1 (centres undefined),15.78%
23,Cc1csc2c(=O)n3c(nc12)CCN(C(=O)c1ccnn1C)CC3,126.7%
24,CC(=O)NCCC1CCCCN1S(=O)(=O)c1cccc(F)c1 (centres undefined),85.51%
25,Cn1nnnc1SCCC(=O)NCC(C)(C)c1ccccc1F,-11.64%
26,Cn1nc2c(cc1=O)CN(Cc1coc(-c3cccs3)n1)CC2,1.365%

row,SMILES,Percent Effect
1,Cc1ccc2nc(CN(Cc3ccc(C#N)cc3)C(C)C)cc(=O)n2c1,-2.733%
2,CC(CCc1ccccc1F)C(=O)NS(=O)(=O)N(C)C(C)C (centres undefined),-0.5241%
3,Cn1cnc2ccc(NC(=O)CCCn3cccn3)cc2c1=O,106.9%
4,O=C(O)C(F)(F)F.O=C([C@H]1CC[C@@H]2[C@@H](CCN2Cc2nccs2)O1)N1CCCCO1,-6.039%
5,CCOc1cc(CNCCCn2ccnc2)cc(Cl)c1OCC,-4.315%
6,CCCOc1ccc(C(=O)N2C[C@@H](CN3CCCC3)[C@@H](CO)C2)cc1Cl,0.3871%
7,Cn1ncc(NCc2cccc(COC(C)(C)C)c2)c(Cl)c1=O,-1.578%
8,O=C(C1CC=CC1)N1CC[C@@H](O)[C@H]1Cc1cccnc1,109.3%
9,O=C(CCc1cnn(-c2ccccc2)c1)N1CCCC(n2cccn2)C1 (centres undefined),-6.718%
10,Cc1nc2cc(C(=O)N(CCN(C)C)CCN(C)C)ccc2n1C,-1.95%
11,COCCN1C(=O)CO[C@H]2CN(CCCc3ccccc3)C[C@H]21,-4.545%
12,CC(=O)Nc1nc(CN2CCn3c(C)nnc3C2)cs1,106.6%
13,CNC(=O)CS(=O)(=O)C1CCN(S(=O)(=O)c2ccccc2Br)CC1,9.932%
14,Cc1nnc(CN(C)CC(=O)N2CCCC(C(F)(F)F)C2)n1C (centres undefined),-17.87%
15,O=C1NC(C(=O)NCc2cccnc2Oc2ccc(F)cc2F)CO1 (centres undefined),106.1%
16,O=C(NC1CC1)NC(c1ccc(F)cc1)C1CC1 (centres undefined),-8.198%
17,CN(Cc1ccncc1)C1CC2(CCN(c3ncccn3)CC2)C1.O=C(O)C(F)(F)F.O=C(O)C(F)(F)F.O=C(O)C(F)(F)F,-4.65%
18,O=C(C(CNCc1ccsc1)c1ccccc1)N1CCOCC1 (centres undefined),2.12%
19,Cc1csc2c(C3CCCN(C(=O)CCn4ccnc4)C3)nc(C)n12 (centres undefined),85.68%
20,COc1cc(CCC(=O)N2CCC(c3cnccn3)CC2)on1,147.9%
21,CN(C)CCNC(=O)c1cc2c(s1)CCN2S(C)(=O)=O,114.7%
22,CC(C)N(C)C(=O)C1CSCN1S(=O)(=O)c1cccs1 (centres undefined),24.99%
23,Cc1noc2nc(C3CCN(CC4CCCCC4)CC3)cc(C(F)F)c12.Cl,130.1%
24,CC(C)(C)C(O)CN1CCN(C(=O)COCC2CC2)CC1 (centres undefined),-3.893%
25,NC(=O)C1CCN(CCc2ccc(NCc3ccoc3)cc2)CC1,-9.363%
26,O=C(NCC1(O)CCOC1)NCC1(c2ccccc2Cl)CCC1 (centres undefined),17.28%

row,SMILES,Percent Effect
1,CN1CCOC(C(=O)N2CCOC3(CCCC3)C2)C1 (centres undefined),0.3314%
2,CC(C)CCN1CCC2(CC1)NCc1ccccc1NC2=O,110.4%
3,CCc1noc(CN2CCCN(Cc3cccs3)CC2)n1,74.2%
4,O=C(C1CC=CC1)N1Cc2nccn2CC(CN2CCCC2)C1 (centres undefined),16.54%
5,O=C(NC(C1CC1)C1CC1)c1cccc[n+]1[O-],1.029%
6,Cc1nc2cc(O)nn2c(C)c1CCC(=O)NCCc1ccccc1,85.91%
7,COc1ccccc1C(=O)Nc1c(C)cnn1CC1CC1,-3.808%
8,CC(NC(=O)Nc1cccnc1N1CCCC1)c1ccccn1 (centres undefined),9.094%
9,Cc1ccsc1CNC(=O)Cc1c(C)nc2c(c1C)c(=O)[nH]n2C,-0.5496%
10,CN(C)S(=O)(=O)c1ccc(-c2nc(C#N)c(NC(C)(C)C)o2)o1.Cl,93%
11,N#Cc1cc(F)ccc1NCC1CCS(=O)(=O)CC1,-20.22%
12,CNC(=O)[C@@H]1C[C@@H](N)CN1C1CCN(c2ccccc2F)CC1,-6.416%
13,CCn1nnc2c1C(COC)CN(C(=O)Cc1cccs1)C2 (centres undefined),-3.417%
14,CC(=O)N1CC[C@H]2OCC[C@@]2(C(=O)NCc2ccco2)C1,16.6%
15,NC(=O)Cn1ccc(NC(=O)C2(c3cccc(Cl)c3)CC2)n1,-4.273%
16,Cc1cccc(-c2noc(CN3CCC(c4ccn[nH]4)CC3)n2)c1,-15.7%
17,O=C(c1cc[nH]n1)N1CCN(C(c2ccccc2)C(F)(F)F)CC1 (centres undefined),48.39%
18,N#CCCN(CCC#N)C(=O)COC1CCCCC1,-15.39%
19,N#CCc1ccc(NC(=O)N[C@H](CO)Cc2ccc(O)cc2)cc1,-6.882%
20,CCCC(=O)N1CCC(O)(Cn2c(CC)nc3ccccc3c2=O)CC1.Cl,-3.591%
21,CNc1cc(CNC(=O)c2ccncc2)nc(-c2ccncc2)n1,109.4%
22,Cc1ccc(N2CC[C@H]3O[C@@H](C(=O)NCc4ccco4)CC[C@H]32)nn1.O=C(O)C(F)(F)F,17.63%
23,CCOc1ccc(C(F)(F)F)cc1NCc1cc(C)on1,-4.345%
24,COCCN1CCc2cc(C(=O)N(C)C)c(NC(C)C)nc2CC1.O=C(O)C(F)(F)F.O=C(O)C(F)(F)F,7.689%
25,Cc1cc(C)n(CC(=O)N2CCCCC2CCN(C)C)c(=O)n1 (centres undefined),101.4%
26,O=C(C1CCOC1)N1C[C@H]2CN(Cc3ccncc3)C(=O)[C@H]2C1.O=C(O)C(F)(F)F (some centres undefined),94.79%
